Here are results for 52 compounds from PMC6919601, “Identification of Plasmodium dipeptidyl aminopeptidase allosteric inhibitors by high throughput screening” (PLoS ONE, 2019).

Out of some 110,000 compounds screened, about 230 (0.21%) showed an effect of 50% or more. The sample as a whole holds a higher share of strong results than the screen did.
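Also: 30 min substrate incubation versus DMSO and 10 µM JCP410 controls.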

For the experiment, the target named is DPAP1 (Plasmodium falciparum, UniProt Q8IIJ9). Kind of experiment: primary screen, percent inhibition; read by cleavage of a fluorogenic dipeptide substrate; higher = more effect of the substance. On the set-up: species or system P. falciparum D10 trophozoite lysates; single well.
Sequence of DPAP1 (Q8IIJ9 whole entry, looked up): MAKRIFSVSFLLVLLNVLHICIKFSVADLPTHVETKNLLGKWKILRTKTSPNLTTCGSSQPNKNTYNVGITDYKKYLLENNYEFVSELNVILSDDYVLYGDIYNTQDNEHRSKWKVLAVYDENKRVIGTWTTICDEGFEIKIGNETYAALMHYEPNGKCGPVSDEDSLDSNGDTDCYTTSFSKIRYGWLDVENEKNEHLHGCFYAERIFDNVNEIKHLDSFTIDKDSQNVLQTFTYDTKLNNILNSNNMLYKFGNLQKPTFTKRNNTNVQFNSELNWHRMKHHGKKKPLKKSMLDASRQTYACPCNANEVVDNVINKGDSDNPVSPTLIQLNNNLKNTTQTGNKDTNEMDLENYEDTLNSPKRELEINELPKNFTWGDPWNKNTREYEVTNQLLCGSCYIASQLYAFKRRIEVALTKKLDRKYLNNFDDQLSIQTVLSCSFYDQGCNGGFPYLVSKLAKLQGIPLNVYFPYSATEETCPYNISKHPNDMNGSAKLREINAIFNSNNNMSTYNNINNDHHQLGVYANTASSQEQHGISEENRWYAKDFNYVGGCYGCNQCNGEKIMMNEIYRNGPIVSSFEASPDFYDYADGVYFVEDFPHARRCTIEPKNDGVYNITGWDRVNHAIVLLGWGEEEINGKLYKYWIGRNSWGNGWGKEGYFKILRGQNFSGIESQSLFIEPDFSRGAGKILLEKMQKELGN
`CCOc1ccc(-c2nn3c(-c4cc(OC)c(OC)c(OC)c4)nnc3s2)cc1`: the “% Inhibition @ 10 uM” value came to 56.2%.

`Nc1ccc(NC2=C(N3CCCCC3)C(=O)c3ccccc3C2=O)cc1`: the “% Inhibition @ 10 uM” value was determined as 53.5%. With `CC(CCCC(C)(C)O)NC(C)Cc1ccc(F)cc1` (stereo not shown), the “% Inhibition @ 10 uM” value is given as 4.68%. Take `COc1ccc2cc3cc(C(=O)N(C)Cc4ccccc4)sc3nc2c1`: the “% Inhibition @ 10 uM” value was 0.402%. Turning to `Cc1ccc(-n2c(=S)[nH]c3sc4c(c3c2=O)CCCCC4)cc1`, the “% Inhibition @ 10 uM” value is recorded as 11.5%. Under `Cc1nc2c(nc(C)n2-c2ccccc2)s1` stands 2.92%; under `CC(Sc1nc(-c2ccccc2)c(-c2ccccc2)[nH]1)C(=O)O` (stereo not shown), -3.04%. Under `Cc1cc2nc(O)c(O)nc2cc1S(=O)(=O)N1CCN(CCOc2ccc(Cl)cc2)CC1` stands 52.3%; under `COc1cc(/C=C2/NC(=O)N(Cc3ccccc3F)C2=O)cc(Cl)c1O`, -1.28%; under `COC(=O)Nc1ccc(S(=O)(=O)N2CCN(c3ccccc3OC)CC2)cc1`, -5.13%. Consider `N#CC1=C2SCN(C3CCCCC3)CN2C(=O)CC1c1cccc2ccccc12` (stereo not shown), for which the “% Inhibition @ 10 uM” value was found to be 53.8%.

For `CC(C)(C)n1ncc2c(=O)n(Cc3c(F)cccc3Cl)cnc21`, the “% Inhibition @ 10 uM” value came out at -1.75%. Under `C[C@H](NC(=O)CCc1ccccc1)c1ccccc1` stands 4.22%.

As to `COc1ccc(-c2noc(CCC(=O)NCc3ccc(F)cc3Cl)n2)cc1`, the “% Inhibition @ 10 uM” value is listed as 60.3%. As for `Oc1nc(SCc2ccccc2)nc(O)c1Cc1ccccc1`, the figure is -2.12%; as for `CC(C)c1nc2ccccc2n1Cc1ccccc1F`, 1.12%. Under `N#Cc1ccc(-c2cccnc2)nc1SCc1ccccc1` stands 61.4%; under `CC(Oc1ccc(F)cc1)C(=O)Nc1sc2c(c1C(N)=O)CCC2` (stereo not shown), 2.44%.

As for `O=c1oc2c3c(c(Cl)cc2c2c1CCCC2)OCN(Cc1ccco1)C3`, the “% Inhibition @ 10 uM” value is 4.13%. As for `COc1ccc(/C=C2\C(=N)N3N=C(S(C)(=O)=O)SC3=NC2=O)cc1`, the figure is -5.27%. For the compound `CCN1CCN(C(=O)CS(=O)(=O)Cc2nc(-c3ccc(C)cc3)oc2C)CC1`, the “% Inhibition @ 10 uM” value worked out at -3.7%. As for `COc1ccc(-n2cc(-c3ccc(C)cc3)nc2SCC(=O)NCC2CCCO2)cc1` (stereo not shown), the figure is 4.33%; as for `CCSc1nc(N)c(C#N)c(CC)c1C#N`, 23.3%; as for `CN(Cc1ccco1)C(CNS(=O)(=O)c1ccccc1)c1ccccc1` (stereo not shown), -0.671%.

Consider `COc1ccccc1C(=O)Nc1cccc(F)c1`, for which the “% Inhibition @ 10 uM” value is reported as -5.29%. Under `Cn1cccc1/C=C1/CCC(C2CCCC2)C1=O` (stereo not shown) stands -5.51%; under `O=C(Nc1ccc(F)c(Cl)c1)c1cc2nc(C(F)F)cc(C(F)F)n2n1`, -8.02%. Consider `CCNC(=O)/C(C#N)=C/c1c(Oc2cc(C)ccc2C(C)C)nc2ccccn2c1=O`, for which the “% Inhibition @ 10 uM” value stood at 75.9%. As for `CCOc1ccc(-c2cc(NC(=O)c3noc4c3COc3ccccc3-4)on2)cc1OCC`, the figure is -1.72%; as for `CN(C)CC1CSCCC1(O)c1cccc(Cl)c1` (stereo not shown), -4.54%; as for `COc1ccc(C(=O)Sc2nc(C)cc(C)n2)cc1`, 54.6%. Under `CCOc1ccc(C2CC(=O)N3CN(Cc4ccco4)CSC3=C2C#N)cc1` (stereo not shown) stands 43.4%; under `Cc1nnc(N2CCC(C(=O)NCCc3ccc(Cl)cc3)CC2)c2nn(-c3ccccc3)c(C)c12`, 0.58%. As for `CCc1cc2c(cc3c(=O)n(CC(=O)NCCc4ccc(OC)c(OC)c4)nc(CC)n32)s1`, the figure is 3.29%; as for `COCc1c(C#N)c(S)nc(C)c1[N+](=O)[O-]`, 30.8%.

Regarding `CCOC(=O)C1=C(O)/C(=C\c2cc(C)n(-c3cc(C)ccc3OC)c2C)N=C1C`, the “% Inhibition @ 10 uM” value was determined as 3.47%. Under `CC(=O)NS(=O)(=O)c1ccc(NC(=O)COc2ccc(C)cc2)cc1` stands -0.473%; under `CC(C)Oc1ccccc1/C=C1\SC(=N)N(c2nccs2)C1=O`, 50.1%. Regarding `OC(c1ccccc1)c1nc2ccccc2n1CCc1ccccc1` (stereo not shown), the “% Inhibition @ 10 uM” value is -2.92%.

With `N#Cc1c(C(F)(F)F)cc(-c2cccs2)nc1SCc1ccncc1`, the “% Inhibition @ 10 uM” value came out at 57.7%. As for `Cc1ccc(-c2nnc(SCC(=O)N3CCC(C)CC3)o2)cc1C`, the figure is 1.3%; as for `C=CCc1cc(/C=C2/NC(=O)N(Cc3ccccc3F)C2=O)cc(OC)c1O`, -2.63%. As for `COc1ccccc1-n1c(CNC(=O)c2cccc(C)c2)nnc1SCC(=O)Nc1nccs1`, the figure is 2.12%. Under `CCOC(=O)N1CCN(C(=O)CSc2nc(-c3ccc(C)cc3)cn2-c2ccc(OC)cc2)CC1` stands 77.3%; under `Cc1ccc2oc(=O)c3cc(C(=O)Nc4cc(C)on4)sc3c2c1`, -0.646%.

For the compound `O=c1c2c3c(sc2[nH]c(=S)n1C1CCCCC1)CCCC3`, the “% Inhibition @ 10 uM” value is recorded as 9.26%. In the case of `Cn1nc(C(=O)NCc2ccc3c(c2)OCO3)c2c1-c1ccccc1SC2`, the “% Inhibition @ 10 uM” value was determined as 86.5%. Under `CCOc1cc(CN2CCN(C)CC2)ccc1O` stands 2.33%; under `CCOC(=O)c1cc2c(=O)n3ccccc3nc2n(CCOC)/c1=N\C(=O)C(C)(C)C`, -2.04%; under `COc1ccc(-c2cc(-c3ccccc3)nc(SCC(=O)N3CCOCC3)c2C#N)cc1`, 5.24%. Turning to `CC1(C)Cc2c(c(N3CCOCC3)nc3sc(C(=O)N4CCCCC4)c(N)c23)CO1`, the “% Inhibition @ 10 uM” value is recorded as 3.93%. As for `Cc1ccc(C2C(C#N)=C(N)SC(N)=C2C#N)o1`, the “% Inhibition @ 10 uM” value is recorded as 47.9%.
